In PubChem BioAssay (NCI):
This is part of a sample that, as a whole, favours compounds with a hit. Of some 83,000 tested, about 20% had one in any assay.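 Compound tested at a single concentration for 48 hours in 96-well plates; a percent growth value below 10 was scored as active.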 Calls of active or inactive are those of the source.

System: T-47D breast
Test: NCI-60 one-dose screen, 48 h (100 = growth as untreated, 0 = no growth, -100 = all killed)
Conditions: 10 µM unless noted

SMILES | growth
COC(=O)c1cc(-c2ccc(S(C)(=O)=O)cc2)[nH]c1N/N=C/c1c(Cl)cccc1Cl | 31.2% (inactive)
Cc1cccnc1NC(=S)Nc1ncccc1C | 99.7% (inactive)
O=C(c1ccc(-c2ccccc2)cc1)c1ccc([N+](=O)[O-])cc1 | 92.8% (inactive)
O=Nc1c(-c2c(O)[nH]c3ncccc23)[nH]c2ccccc12 | 49.1% (inactive)
CO[C@H]1/C=C(/C)CCC[C@H](C)[C@H](O)[C@@H](C)C(=O)C(C)(C)[C@@H](O)CC(=O)O[C@@H]1/C(C)=C/c1csc(C)n1 | 42.3% (inactive)
COc1ccc(-c2nc(/C=C3\SC(=NCc4ccccc4)NC3=O)c3ccccn23)cc1 | -67% (active)
COc1ccc2c3c([nH]c2c1)C(=O)c1nc(C)ccc1C3=O | 48.5% (inactive)
COc1cc(-c2cc(-c3ccc(N(C)C)cc3)nc(N3CCC(O)CC3)c2C#N)cc(OC)c1OC | 8.21% (active)
Cn1ccc2c3c(ccc21)CC3=O | 105% (inactive)
COc1ccc2[nH]cc(C(c3cc(F)cc(F)c3)c3c[nH]c4ccc(OC)cc34)c2c1 | 43.1% (inactive)
CCOC(=O)CNP(=O)(OC[C@@H](Cc1ccccc1)NC(=O)c1cc2ccccc2s1)Oc1ccccc1 (stereo not given in full) | 55.3% (inactive)
N#Cc1c(NC(=O)c2ccccc2)sc2c1CCC(=O)C2 | -24.8% (active)
O=C1Nc2ccccc2/C1=C\c1nc(-c2ccccc2)n2ccccc12 | 43.1% (inactive)
COc1ccc2c(c1)[n+]([O-])c(C(=O)/C=C/C=C(\Cl)c1cc(OC)c(OC)c(OC)c1)c(C)[n+]2[O-] | 87.1% (inactive)
CCn1c(SCC(=O)c2ccc(Br)cc2)nnc1-c1ccncc1 | 105% (inactive)
O=C(Nc1ccc(NC(=O)c2cc(=O)[nH]c3ccccc23)cc1)Nc1cccc(C(F)(F)F)c1 | 58.1% (inactive)
Cc1ccc(S(=O)(=O)N2CCCC2CO)cc1 (stereo not given) | 100% (inactive)
COc1cccc(CNc2ncnc3c2ncn3C2OC(CO)C(O)C2O)c1O (stereo not given) | 16.6% (inactive)
CN(CCOc1ccc(C#N)cc1)CCOc1ccc(C#N)cc1 | 79.9% (inactive)
CC(C)n1cnc2c(=S)nc[nH]c21 | 101% (inactive)

SMILES | growth
Cc1nc(-c2ccccc2)cc2c(O)c(C(=O)NN)[nH]c(=O)c12 | 92.4% (inactive)
CCOC(=O)c1nc(Nc2ccc(NC(=O)Nc3ccc(F)cc3)cc2)c2ccccc2n1 | 99.2% (inactive)
C1=CN2CC(c3ccccc3)=NNC2c2ccccc21 (stereo not given) | 88.7% (inactive)
Nc1ncnc2c1N=C(c1ccc3c(c1)OCO3)CC(c1ccc([N+](=O)[O-])cc1)N2 (stereo not given) | 72.4% (inactive)
O=C1c2cccc(NCCN=Cc3cc(O)ccc3O)c2C(=O)c2c(NCCN=Cc3cc(O)ccc3O)cccc21 | -2.29% (active)
COC(=O)c1cc(-c2ccccc2)[nH]c1N/N=C/c1c(Cl)cccc1Cl | 38.5% (inactive)
O=C(N/N=C/c1ccc(F)cc1)c1ccc(C(F)(F)F)nc1Nc1cccc(C(F)(F)F)c1 | -3.3% (active)
CCOc1nc(-c2ccccc2)cc2c(O)c(C(=O)NN)[nH]c(=O)c12 | 108% (inactive)
O=C(Nc1ccc(-c2nc(N3CCOCC3)c3cccn3n2)cc1)Nc1cccnc1 | -24.8% (active)
O=C1CNC(c2ccccc2)C(c2ccccc2)N1 (stereo not given) | 104% (inactive)
COc1cc(CNS(=O)(=O)c2ccc(C)cc2)ccc1OCc1cn(-c2ccc(Br)cc2)nn1 | 101% (inactive)
NC(=O)c1c(NC(=O)c2ccccc2)sc2c1CCC(=O)C2 | -9.93% (active)
CCCc1cc(NC)nc(S(=O)(=O)CC)n1 | 111% (inactive)
COC(=O)c1c2c(c(C)[n+]([O-])c1C)C(=O)C=C(NCc1ccc(OC)cc1)C2=O | -31% (active)
COC(=O)c1c2c(c[n+]([O-])c1C)C(=O)C(NCc1ccccc1)=CC2=O | -31.8% (active)
C=CCc1c2c(c(OC)c3ccoc13)C(=O)/C(=C/c1ccccc1OC)O2 | 59.8% (inactive)
COc1cc(CNS(=O)(=O)c2ccc(C)cc2)ccc1OCc1cn(-c2ccc(F)cc2)nn1 | 53.7% (inactive)
Cc1ccc(Cl)cc1Nc1nc(C(F)(F)F)ccc1C(=O)N/N=C/c1cccnc1 | 32.9% (inactive)
O=C(O)/C(=C\c1ccc(Cl)cc1)c1ccc(Cl)cc1 | 95.9% (inactive)
Cc1cc(N)c2cc(NC(=O)/C=C\c3ccccc3Cl)ccc2n1 | -58.1% (active)
